Where “and” joins values, the source holds several entries; their conditions need not be identical. Equal entries are not always repeated. Records with an inconclusive call do not appear. Calls of active or inactive are those of the source. The call rests on the fitted dose curve; in most records, active means well fitted curve in the direction sought with a large enough effect in the repeat runs; inconclusive means weak or mixed curves; inactive means no such curve, though single readings can be large; an effect the other way counts as inactive or inconclusive.
On the % scale 0 is the no-effect control and ±100 the full control effect; potency means the concentration at half of the fitted maximal effect.

The nature of the first assay: qHTS RealTime-Glo MT Cell Viability Assay in HepG2 cells - 8 hour (AID 1224873). Further: nearly all actives have a fitted effect of over 55% in size. Particulars: RealTime-Glo luminescence; series mostly up to 76.8 µM. In a few lines: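 Real-time viability: cells seeded at 600 per well together with NanoLuc and cell-permeant prosubstrate, compounds added after 5 h incubation. Luminescence tracked at 0, 8, 16, 24, 32 and 40 h of exposure.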
In the case of `CC1=NC(C)OC1C` (configuration not stated), the Potency entry is “inactive”.
`CCCC(c1cc(C(C)(C)C)c(O)cc1C)c1cc(C(C)(C)C)c(O)cc1C`: the Potency is 39.4 µM (active).
On the same count and under the same terms, the value for `CCCCCCCCn1sc(Cl)c(Cl)c1=O` was 6.16 µM (active).
Regarding `CSc1ccc(/C=C2/C(C)=C(CC(=O)O)c3cc(F)ccc32)cc1`, the Potency result was “inactive”.
Same read-out and setting: the entry for `C/C=C(\C)C(=O)OCc1ccccc1` is “inactive”; for `CCOC(=O)O[C@H](C)OC(=O)c1ccc2c(c1)cc(C(=O)NC1CCN(C(C)C)CC1)n2Cc1cc(-c2ccc(Cl)s2)on1` it is 16.2 µM (active).
In the case of `O=c1[nH]cnc2nc[nH]c12`, the Potency entry is “inactive”.
On to `C[C@]12CCC(=O)C=C1CC[C@@H]1[C@@H]2[C@@H](O)C[C@@]2(C)[C@H]1CC[C@]2(O)C(=O)COC(=O)CCC(=O)O`, for which the Potency entry was “inactive”.
Same read-out and setting: the entry for `NC(=O)CC[C@@H]1NC(=O)[C@H](Cc2ccccc2)NC(=O)[C@H](Cc2ccc(O)cc2)NC(=O)CCSSC[C@@H](C(=O)N2CCC[C@H]2C(=O)N[C@@H](CCCN=C(N)N)C(=O)NCC(N)=O)NC(=O)[C@H](CC(N)=O)NC1=O` is “inactive”; for `COC(=O)C1=C(C)NC(C)=C(C(=O)OCC(C)C)C1c1ccccc1[N+](=O)[O-]` (configuration not stated) it is 43.6 µM (active); for `[Cl][Au]([Cl])[Cl]` it is 49 µM (active).
As to `OCCCCCCCCCCCCBr`, the Potency result was “inactive”.
The same measure, in the same setting: the value for `CC(C)=CCOc1ccc(/C=C/C(=O)c2ccc(OCC=C(C)C)cc2OCC(=O)O)cc1` was “inactive”.
Still for that read-out and setting: the entry for `CSc1ccc(C(=O)c2[nH]c(=O)[nH]c2C)cc1` is “inactive”.
As for `CC(C)(C)c1ccc(C(=O)CCCN2CCC(OC(c3ccccc3)c3ccccc3)CC2)cc1`, the Potency is 19 µM (active).
Same read-out and setting: the figure for `CCC(C)Nc1ccc(NC(C)CC)cc1` (configuration not stated) is 19.9 µM (active).
Same read-out and setting: the entry for `O=[N+]([O-])c1ccccc1Nc1ccccc1` is “inactive”; for `Clc1ccc2nsnc2c1NC1=NCCN1` it is “inactive”.
Consider `CCCCc1oc2ccc(NS(C)(=O)=O)cc2c1C(=O)c1ccc(OCCCN(CCCC)CCCC)cc1`, for which the Potency is 21.3 µM (active).
Same read-out and setting: the entry for `NNC(=O)c1cccc(C(=O)NN)c1` is “inactive”.
As for `CCCCCCCCCCCCCCCS(=O)(=O)Oc1ccccc1`, the Potency entry is “inactive”.
On to `CCC(C)(C)C1CCCCC1OC(C)=O` (configuration not stated), for which the Potency result is “inactive”.
The same measure, in the same setting: the entry for `CCCCCCC[N+](CC)(CC)CCCCc1ccc(Cl)cc1` is “inactive”.
Same read-out and setting: the value for `CCCCCOC(=O)CCCC` was “inactive”; that for `OCCN(CCO)c1nc(N2CCCCC2)c2nc(N(CCO)CCO)nc(N3CCCCC3)c2n1` was “inactive”.
In the case of `Cc1cccc(S(=O)(=O)O)c1C`, the Potency result was “inactive”.
Regarding `COc1cc(/C=C/C(=O)O[C@H]2CC[C@]34C[C@]35CC[C@]3(C)[C@@H]([C@H](C)CCC=C(C)C)CC[C@@]3(C)[C@@H]5CC[C@H]4C2(C)C)ccc1O`, the Potency entry is “inactive”.
In the case of `CCCCCCCCCCn1cc[n+](CCCCCCCCCC)c1C`, the Potency was 49 µM (active).
On the same count and under the same terms, the value for `Clc1ccc(C(Cn2ccnc2)OCc2ccc(Sc3ccccc3)cc2)c(Cl)c1` (configuration not stated) was “inactive”.
The same measure, in the same setting: the value for `Cc1cc(N)c(S(=O)(=O)O)cc1Cl` was “inactive”; that for `CC(C)(C)c1ccc(C(=O)O)cc1` was “inactive”; that for `CCCCCCCCCCC=O` was “inactive”.
On to `CC(C)C(C)(C)C(C)(C)C(C)(C)S`, for which the Potency entry was “inactive”.
Still for that read-out and setting: the entry for `Oc1cccc2cc3cccc(O)c3c(O)c12` is “inactive”.
Same read-out and setting: the entry for `CC(=O)OCC(C)OC(C)=O` (configuration not stated) is “inactive”; for `c1ccc(CSCc2ccccc2)cc1` it is “inactive”.

Another assay in a line: qHTS RealTime-Glo MT Cell Viability Assay in HEK293 cells - 40 hour (AID 1224874). Further: nearly all actives have a fitted effect of over 50% in size. Particulars: RealTime-Glo luminescence; max response: hits give low values. In a few lines:
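Luminescence, which tracks viable cell number through reduction of the prosubstrate to a NanoLuc substrate, was read over continuous 37 C culture. Cells (600/well) were premixed with reagent and rested 5 h before 23 nL of compound in DMSO was pinned.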
Background: In qHTS, concentration-response curves come from the screen itself.
As to `CC1=NC(C)OC1C` (configuration not stated), the max response is 0.967% (inactive).
For `CCCC(c1cc(C(C)(C)C)c(O)cc1C)c1cc(C(C)(C)C)c(O)cc1C`, the Potency is 17.6 µM (active).
On to `CCCCCCCCn1sc(Cl)c(Cl)c1=O`, for which the Potency was 3.47 µM (active).
For `CSc1ccc(/C=C2/C(C)=C(CC(=O)O)c3cc(F)ccc32)cc1`, the max response was 9.83% (inactive).
Still for that read-out and setting: the figure for `C/C=C(\C)C(=O)OCc1ccccc1` is -2.09% (inactive).
Consider `CCOC(=O)O[C@H](C)OC(=O)c1ccc2c(c1)cc(C(=O)NC1CCN(C(C)C)CC1)n2Cc1cc(-c2ccc(Cl)s2)on1`, for which the Potency was 11.5 µM (active).
For `O=c1[nH]cnc2nc[nH]c12`, the max response is 3.71% (inactive).
The same measure, in the same setting: the value for `C[C@]12CCC(=O)C=C1CC[C@@H]1[C@@H]2[C@@H](O)C[C@@]2(C)[C@H]1CC[C@]2(O)C(=O)COC(=O)CCC(=O)O` was -8.8% (inactive); that for `NC(=O)CC[C@@H]1NC(=O)[C@H](Cc2ccccc2)NC(=O)[C@H](Cc2ccc(O)cc2)NC(=O)CCSSC[C@@H](C(=O)N2CCC[C@H]2C(=O)N[C@@H](CCCN=C(N)N)C(=O)NCC(N)=O)NC(=O)[C@H](CC(N)=O)NC1=O` was 0.946% (inactive).
In the case of `COC(=O)C1=C(C)NC(C)=C(C(=O)OCC(C)C)C1c1ccccc1[N+](=O)[O-]` (configuration not stated), the Potency was 19.5 µM (active) and 23.9 µM (active).
In the case of `[Cl][Au]([Cl])[Cl]`, the Potency is 3.09 µM (active).
Still for that read-out and setting: the value for `OCCCCCCCCCCCCBr` was 11.1 µM (active).
Take `CC(C)=CCOc1ccc(/C=C/C(=O)c2ccc(OCC=C(C)C)cc2OCC(=O)O)cc1`: the max response was 1.22% (inactive).
The same measure, in the same setting: the value for `CSc1ccc(C(=O)c2[nH]c(=O)[nH]c2C)cc1` was 2.74% (inactive).
In the case of `CC(C)(C)c1ccc(C(=O)CCCN2CCC(OC(c3ccccc3)c3ccccc3)CC2)cc1`, the Potency was 9.52 µM (active).
On the same count and under the same terms, the figure for `CCC(C)Nc1ccc(NC(C)CC)cc1` (configuration not stated) is 3.97 µM (active).
As to `O=[N+]([O-])c1ccccc1Nc1ccccc1`, the max response is 0.685% (inactive).
On the same count and under the same terms, the value for `Clc1ccc2nsnc2c1NC1=NCCN1` was 0.404% (inactive).
In the case of `CCCCc1oc2ccc(NS(C)(=O)=O)cc2c1C(=O)c1ccc(OCCCN(CCCC)CCCC)cc1`, the Potency is 8.49 µM (active).
Regarding `NNC(=O)c1cccc(C(=O)NN)c1`, the max response is -2.8% (inactive).
On to `CCCCCCCCCCCCCCCS(=O)(=O)Oc1ccccc1`, for which the max response is -18% (inactive).
On the same count and under the same terms, the figure for `CCC(C)(C)C1CCCCC1OC(C)=O` (configuration not stated) is 6.6% (inactive).
Take `CCCCCCC[N+](CC)(CC)CCCCc1ccc(Cl)cc1`: the Potency is 1.9 µM (active).
On to `CCCCCOC(=O)CCCC`, for which the max response is -0.909% (inactive).
For the compound `OCCN(CCO)c1nc(N2CCCCC2)c2nc(N(CCO)CCO)nc(N3CCCCC3)c2n1`, the Potency was 26.8 µM (active).
Regarding `Cc1cccc(S(=O)(=O)O)c1C`, the max response was -3.36% (inactive).
Still for that read-out and setting: the value for `COc1cc(/C=C/C(=O)O[C@H]2CC[C@]34C[C@]35CC[C@]3(C)[C@@H]([C@H](C)CCC=C(C)C)CC[C@@]3(C)[C@@H]5CC[C@H]4C2(C)C)ccc1O` was 1.32% (inactive).
With `CCCCCCCCCCn1cc[n+](CCCCCCCCCC)c1C`, the Potency is 0.979 µM (active).
In the case of `Clc1ccc(C(Cn2ccnc2)OCc2ccc(Sc3ccccc3)cc2)c(Cl)c1` (configuration not stated), the max response is -2.43% (inactive).
Same read-out and setting: the value for `Cc1cc(N)c(S(=O)(=O)O)cc1Cl` was 1.42% (inactive); that for `CC(C)(C)c1ccc(C(=O)O)cc1` was -13.2% (inactive); that for `CCCCCCCCCCC=O` was 2.14% (inactive).
On the same count and under the same terms, the value for `CC(C)C(C)(C)C(C)(C)C(C)(C)S` was 0.74% (inactive); that for `Oc1cccc2cc3cccc(O)c3c(O)c12` was 0.771% (inactive); that for `CC(=O)OCC(C)OC(C)=O` (configuration not stated) was -0.171% (inactive).
Still for that read-out and setting: the figure for `c1ccc(CSCc2ccccc2)cc1` is -5.29% (inactive).

The values are drawn from PubChem BioAssay (Tox21).
